The panel holds about 83,000 compounds, 20% with a hit somewhere; the sample as a whole holds those more often.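 Percent growth is the endpoint: 0 to 100 indicates growth inhibition (40 means 60% inhibition), 0 means no net growth, and negative values indicate cell death.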 A number with no mark means an inactive call. The source made the active and inactive calls. The calls were made as follows: active = growth percent below 10; inactive = the rest.

Drawing on PubChem BioAssay (NCI), this text covers growth for nine molecules.

Test systems include HCT-15 colon; HT29 colon; SNB-75 CNS; SNB-19 CNS; U251 CNS; PC-3 prostate; UACC-62 melanoma; LOX IMVI melanoma; EKVX NSCLC; SN12C renal; UO-31 renal; TK-10 renal; ACHN renal; CAKI-1 renal; CCRF-CEM leukemia; MOLT-4 leukemia; SK-MEL-28 melanoma; SK-MEL-2 melanoma; A498 renal; SK-MEL-5 melanoma.
Common to all, as to assay: NCI-60 one-dose screen, 48 h (100 = growth as untreated, 0 = no growth, -100 = all killed)
Holding throughout (conditions): 10 µM unless noted

Take `Cc1cc(C)cc(C(=O)Nc2cccc(C#Cc3cccc4[nH]nc(N)c34)c2)c1`: the growth in the assay with HCT-15 colon is 33.8%; in the assay on HT29 colon, 41.7%; in the assay on SNB-75 CNS, 40.3%; in the assay on SNB-19 CNS it was 99.5%; in the assay on U251 CNS, 72.2%; in the assay with PC-3 prostate, 33.6%. Also, the growth with UACC-62 melanoma is 60.5%; in the assay on LOX IMVI melanoma, 43.2%; in the assay with EKVX NSCLC, 89.3%; in the assay with SN12C renal, 71.5%; with UO-31 renal, 62.2%; in the assay with TK-10 renal, 92.9%. Besides, the growth with ACHN renal was 56.2%; in the assay on CAKI-1 renal it was 55.3%; in the assay with CCRF-CEM leukemia, 30.5%; with MOLT-4 leukemia, 27%.

For the molecule `Cc1ccc2sc3c(c2c1)OC(N)=C(C#N)C3c1ccc(Cl)cc1` (stereo not given), the growth is 30.3% with HCT-15 colon; 67.3% in the assay on HT29 colon; 81.6% in the assay with SNB-75 CNS; 89.9% in the assay on SNB-19 CNS; 96.3% in the assay with U251 CNS; 71.1% in the assay with PC-3 prostate. Further, the growth in the assay with UACC-62 melanoma is 45.7%; with LOX IMVI melanoma, 86.9%; in the assay with SK-MEL-28 melanoma, 75.2%; in the assay with EKVX NSCLC it was 70.9%; in the assay with SN12C renal, 93.3%; in the assay with UO-31 renal, 75.9%. Further, the growth in the assay on TK-10 renal was 97.3%; in the assay with ACHN renal, 87.4%; with CAKI-1 renal, 60.4%; in the assay with CCRF-CEM leukemia, 75.7%.

In the case of `COc1cc(OC)c(/C=C/S(=O)(=O)Cc2ccc(OC)c(NCC(=O)NO)c2)c(OC)c1`, the growth in the assay with HCT-15 colon is 12.9%; in the assay on HT29 colon, 5.84% (active); in the assay with SNB-75 CNS it was 27.6%; in the assay with SNB-19 CNS, 18.5%; in the assay on U251 CNS, 13.4%; with PC-3 prostate, 22.7%. Further, the growth in the assay with UACC-62 melanoma is 12.4%; in the assay with LOX IMVI melanoma it was 8.14% (active); with SK-MEL-2 melanoma, 51.1%; in the assay on EKVX NSCLC, 34.4%; in the assay on SN12C renal, 19.2%; in the assay with UO-31 renal it was 35.4%. Also, the growth in the assay on TK-10 renal was 65%; in the assay on ACHN renal it was 27.9%; in the assay on CAKI-1 renal, 25.7%; with A498 renal, -11.7% (active); in the assay with CCRF-CEM leukemia, 14.8%; in the assay on MOLT-4 leukemia, 16.5%.

Regarding `COc1ccc(CCN2C(=O)CSC2=S)cc1`, the growth in the assay on HCT-15 colon is 56.9%; with HT29 colon it was 104%; in the assay with SNB-75 CNS, 94.6%; in the assay with SNB-19 CNS, 96.6%; with U251 CNS, 102%; with PC-3 prostate, 88.8%. Moreover, the growth with UACC-62 melanoma was 94.2%; in the assay with LOX IMVI melanoma, 30.3%; in the assay with SK-MEL-28 melanoma it was 93.9%; in the assay on EKVX NSCLC it was 96%; with SN12C renal, 88.8%; in the assay with UO-31 renal, 92%. The growth with TK-10 renal is 65.1%; in the assay with ACHN renal, 99.1%; in the assay on CAKI-1 renal, 82.1%; in the assay with CCRF-CEM leukemia it was 75.3%; with MOLT-4 leukemia, 94.6%.

As to `COc1ccc(/C=C/C(=O)c2cc(S(N)(=O)=O)c(OC)cc2OC)cc1`, the growth with HCT-15 colon was 42.6%; in the assay with HT29 colon, 102%; with SNB-75 CNS, 71.4%; in the assay on SNB-19 CNS, 81%; in the assay on U251 CNS, 68.7%; in the assay with PC-3 prostate it was 42.9%. For the same molecule, the growth with UACC-62 melanoma is 76.8%; in the assay on LOX IMVI melanoma, 52.2%; in the assay with SK-MEL-28 melanoma, 40.9%; with EKVX NSCLC, 92.1%; in the assay with SN12C renal, 61.1%; in the assay on UO-31 renal it was 72.4%. Also, the growth is 92.9% with TK-10 renal; 81.1% with ACHN renal; 63.5% with CAKI-1 renal; 55.7% in the assay on CCRF-CEM leukemia; 71.1% in the assay with MOLT-4 leukemia.

Regarding `CNC(=O)c1cc(Oc2ccc3nc(NC(=O)c4cccc(OC(F)(F)F)c4)sc3c2)ccn1`, the growth with HCT-15 colon was 81.7%; in the assay on HT29 colon, 86%; in the assay with SNB-75 CNS it was 45.5%; with SNB-19 CNS it was 81.3%; in the assay on U251 CNS, 84.3%; in the assay with PC-3 prostate, 73%. Also, the growth in the assay with UACC-62 melanoma was 78.4%; in the assay on LOX IMVI melanoma, 85.2%; with EKVX NSCLC it was 79.6%; with SN12C renal it was 78.7%; with UO-31 renal, 95.7%; in the assay on TK-10 renal, 101%. Also, the figures for the growth with ACHN renal, in the assay with CCRF-CEM leukemia and in the assay with MOLT-4 leukemia were 75.2%, 71.2% and 73.3%, respectively.

Consider `COC(=O)c1ccc(NC2=C/C(=N/S(=O)(=O)c3ccc(C(=O)O)cc3)c3ccccc3C2=O)cc1`, for which the growth in the assay on HCT-15 colon is 61.7%; in the assay on HT29 colon, 112%; in the assay on SNB-75 CNS, 172%; with SNB-19 CNS, 88.6%; in the assay with U251 CNS, 2.7% (active); in the assay on PC-3 prostate, 16.6%. Besides, the growth with UACC-62 melanoma is -24.1% (active); with LOX IMVI melanoma, -65% (active); with SK-MEL-28 melanoma, -32.6% (active); in the assay on SK-MEL-2 melanoma, 4.1% (active); with EKVX NSCLC it was 88.3%; in the assay on SN12C renal it was -71.3% (active). Besides, the growth was -1.04% (active) in the assay on UO-31 renal; 156% in the assay with TK-10 renal; -11.2% (active) with ACHN renal; 119% in the assay on A498 renal; 4.48% (active) with CCRF-CEM leukemia; -15% (active) in the assay on MOLT-4 leukemia.

With `CNC(=O)c1cc(Oc2ccc3nc(NC(=O)c4cc(N5CCOCC5)cc(C(F)(F)F)c4)sc3c2)ccn1`, the growth in the assay with HCT-15 colon was 58.9%; in the assay on HT29 colon, 62.3%; with SNB-75 CNS, 71.6%; in the assay on SNB-19 CNS, 92.9%; in the assay on U251 CNS, 72.3%; with PC-3 prostate, 46.7%. Also, the growth in the assay with UACC-62 melanoma was 72.4%; in the assay with LOX IMVI melanoma, 83.5%; with SK-MEL-28 melanoma, 81.1%; in the assay with EKVX NSCLC it was 70.7%; with SN12C renal, 83.1%; in the assay on UO-31 renal, 87.8%. For the same molecule, the growth in the assay on TK-10 renal was 92.3%; in the assay with ACHN renal, 87.9%; in the assay on CAKI-1 renal, 82.2%; with CCRF-CEM leukemia, 67.3%; with MOLT-4 leukemia, 65.5%.

`COc1cccc2cc(-c3cc4ccccc4[nH]3)/c(=N\NC(=O)c3ccc(Cl)cc3)oc12`: the growth is 20.3% in the assay with HCT-15 colon; 67% in the assay with HT29 colon; 47.4% with SNB-19 CNS; 34.6% with U251 CNS; 35.3% with PC-3 prostate; 48.4% in the assay on SK-MEL-5 melanoma. The growth was 16.1% in the assay on UACC-62 melanoma; 42.6% in the assay with SK-MEL-28 melanoma; 68.3% with SK-MEL-2 melanoma; 33.8% with EKVX NSCLC; 28% in the assay on UO-31 renal; 46.7% in the assay on TK-10 renal. Also, the growth is 17.3% in the assay with ACHN renal, 30.7% in the assay with CAKI-1 renal, 16.6% in the assay on CCRF-CEM leukemia and 15.5% in the assay on MOLT-4 leukemia.
